# Test results from PubChem BioAssay AID1159580 (chemical genetic matrix, 2015).
# Values joined by “and” are separate entries in the source; they are usually repeats but may differ in a detail not shown here. Equal entries are not always repeated. In all, about 5,500 compounds went through this assay and about 2,000 (36%) were called active. Not shown: some 18% with an inconclusive outcome. No stated cut-off is given here; in the data, active means normalized growth mostly below about 0.91 (no sharp cut-off); inconclusive means no clear call, values can overlap the other calls; inactive means mostly above about 0.92. Some of the results follow. A structure can be active in one record and inactive in another.
# Assay: chemical genetic growth profiling, strain panel (AID 1159580);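 further: tested at 20 µM; growth read once vehicle control cultures reached saturation at 30 °C; 1 = growth at the plate median or of vehicle wells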
# Conditions: S. cerevisiae deletion strains, growth OD
compound,measurement,setting,value
CN1CCN(CCCN2c3ccccc3Sc3ccc(Cl)cc32)CC1,normalized growth,"locus YAL013W, strain DEP1, stronger effect = lower value",0.216 (active) and 1.03 (inactive)
same,normalized growth,"locus YAL021C, strain ccr4, stronger effect = lower value",0.706 (active)
same,normalized growth,"locus YAL026C, strain drs2, stronger effect = lower value",0.0669 (active)
same,normalized growth,"locus YAL030W, strain snc1, stronger effect = lower value",0.922 (active)
same,normalized growth,"locus YAL040C, strain CLN3, stronger effect = lower value",0.97 (inactive)
same,normalized growth,"locus YBL061C, strain skt5, stronger effect = lower value",0.888 (active)
same,normalized growth,"locus YBR009C, strain hhf1, stronger effect = lower value",0.8 (active)
same,normalized growth,"locus YBR021W, strain FUR4, stronger effect = lower value",0.413 (active)
same,normalized growth,"locus YBR023C, strain chs3, stronger effect = lower value",0.868 (active)
same,normalized growth,"locus YBR171W, strain sec66, stronger effect = lower value",0.987 (inactive)
same,normalized growth,"locus YBR229C, strain ROT2, stronger effect = lower value",1 (inactive)
same,normalized growth,"locus YBR231C, strain swc5, stronger effect = lower value",0.663 (active)
same,normalized growth,"locus YCL011C, strain gbp2, stronger effect = lower value",0.772 (active)
same,normalized growth,"locus YCL016C, strain dcc1, stronger effect = lower value",0.938 (inactive)
same,normalized growth,"locus YCL029C, strain bik1, stronger effect = lower value",1.03 (inactive)
same,normalized growth,"locus YCL061C, strain MRC1 (second series), stronger effect = lower value",0.997 (inactive)
same,normalized growth,"locus YCL069W, strain vba3, stronger effect = lower value",0.966 (inactive)
same,normalized growth,"locus YCR088W, strain abp1, stronger effect = lower value",0.831 (active)
same,normalized growth,"locus YDL005C, strain med2, stronger effect = lower value",1 (inactive)
same,normalized growth,"locus YDL035C, strain GPR1, stronger effect = lower value",0.214 (active)
same,normalized growth,"locus YDL040C, strain nat1, stronger effect = lower value",0.964 (inactive)
same,normalized growth,"locus YDL074C, strain BRE1, stronger effect = lower value",0.296 (active)
same,normalized growth,"locus YDL101C, strain DUN1, stronger effect = lower value",0.965 (inactive)
same,normalized growth,"locus YDL134C, strain PPH21, stronger effect = lower value",0.982 (inactive)
same,normalized growth,"locus YDL185W, strain tfp1, stronger effect = lower value",0.964 (inactive)
same,normalized growth,"locus YDL192W, strain arf1, stronger effect = lower value",0.0937 (active)
same,normalized growth,"locus YDR001C, strain nth1, stronger effect = lower value",0.993 (inactive)
same,normalized growth,"locus YDR069C, strain doa4, stronger effect = lower value",0.804 (active)
same,normalized growth,"locus YDR101C, strain arx1, stronger effect = lower value",0.929 (inactive)
same,normalized growth,"locus YDR137W, strain rgp1, stronger effect = lower value",1.26 [resistant] (active)
same,normalized growth,"locus YDR150W, strain NUM1, stronger effect = lower value",0.563 (active)
same,normalized growth,"locus YDR159W, strain sac3, stronger effect = lower value",0.974 (inactive)
same,normalized growth,"locus YDR162C, strain NBP2, stronger effect = lower value",0.0524 (active)
same,normalized growth,"locus YDR195W, strain ref2",1.15 [resistant] (active)
same,normalized growth,"locus YDR297W, strain sur2, stronger effect = lower value",0.968 (inactive)
same,normalized growth,"locus YDR318W, strain mcm21, stronger effect = lower value",0.91 (active)
same,normalized growth,"locus YDR334W, strain swr1, stronger effect = lower value",0.94 (inactive)
same,normalized growth,"locus YDR335W, strain msn5, stronger effect = lower value",0.96 (inactive)
same,normalized growth,"locus YDR363W, strain ESC2, stronger effect = lower value",0.891 (inactive)
same,normalized growth,"locus YDR388W, stronger effect = lower value",0.805 (active)
same,normalized growth,"locus YDR392W, strain spt3, stronger effect = lower value",0.954 (inactive)
same,normalized growth,"locus YDR502C, strain sam2, stronger effect = lower value",0.39 (active)
same,normalized growth,"locus YEL003W, strain gim4, stronger effect = lower value",0.832 (active)
same,normalized growth,"locus YEL037C, strain rad23, stronger effect = lower value",0.963 (inactive)
same,normalized growth,"locus YEL061C, strain CIN8 (second series), stronger effect = lower value",0.986 (inactive)
same,normalized growth,"locus YEL061C, strain CIN8, stronger effect = lower value",0.664 (active)
same,normalized growth,"locus YER002W, strain NOP16, stronger effect = lower value",1 (inactive)
same,normalized growth,"locus YER015W, strain faa2, stronger effect = lower value",0.556 (active)
same,normalized growth,"locus YER016W, strain bim1, stronger effect = lower value",0.972 (inactive)
same,normalized growth,"locus YER110C, stronger effect = lower value",1.02 (inactive)
same,normalized growth,"locus YER111C, strain swi4, stronger effect = lower value",0.993 (inactive)
same,normalized growth,"locus YER155C, strain BEM2 (second series), stronger effect = lower value",0.861 (active)
same,normalized growth,"locus YER155C, strain BEM2, stronger effect = lower value",1.04 (inactive)
same,normalized growth,"locus YER167W, strain BCK2, stronger effect = lower value",0.858 (active)
same,normalized growth,"locus YFR010W, strain ubp6, stronger effect = lower value",0.734 (active)
same,normalized growth,"locus YGL078C, strain dbp3, stronger effect = lower value",0.966 (inactive)
same,normalized growth,"locus YGL086W, strain mad1, stronger effect = lower value",0.61 (active)
same,normalized growth,"locus YGL167C, strain pmr1, stronger effect = lower value",0.947 (inactive)
same,normalized growth,"locus YGL173C, strain kem1, stronger effect = lower value",0.874 (active)
same,normalized growth,"locus YGL227W, strain vid30, stronger effect = lower value",0.997 (inactive)
same,normalized growth,"locus YGL240W, strain doc1, stronger effect = lower value",1.01 (inactive)
same,normalized growth,"locus YGL248W, strain PDE1, stronger effect = lower value",0.99 (inactive)
same,normalized growth,"locus YGL253W, strain hxk2, stronger effect = lower value",0.927 (inactive)
same,normalized growth,"locus YGR078C, strain PAC10, stronger effect = lower value",0.594 (active)
same,normalized growth,"locus YGR135W, strain pre9, stronger effect = lower value",0.544 (active)
same,normalized growth,"locus YGR229C, strain SMI1, stronger effect = lower value",0.065 (active) and 1.02 (inactive)
same,normalized growth,"locus YGR252W, strain gcn5, stronger effect = lower value",0.309 (active)
same,normalized growth,"locus YHR013C, strain ard1, stronger effect = lower value",0.872 (inactive)
same,normalized growth,"locus YHR027C, strain rpn1, stronger effect = lower value",0.594 (active)
same,normalized growth,"locus YHR030C, strain SLT2, stronger effect = lower value",0.465 (active) and 1.02 (inactive)
same,normalized growth,"locus YHR079C, strain IRE1 (second series), stronger effect = lower value",0.969 (inactive)
same,normalized growth,"locus YHR079C, strain IRE1, stronger effect = lower value",1 (inactive)
same,normalized growth,"locus YHR094C, strain hxt1, stronger effect = lower value",1 (inactive)
same,normalized growth,"locus YHR129C, strain ARP1, stronger effect = lower value",0.932 (inactive)
same,normalized growth,"locus YHR142W, strain chs7, stronger effect = lower value",0.854 (active)
same,normalized growth,"locus YHR200W, strain rpn10, stronger effect = lower value",0.869 (active)
same,normalized growth,"locus YIL066C, strain RNR3, stronger effect = lower value",0.793 (active)
same,normalized growth,"locus YIL073C, strain SPO22, stronger effect = lower value",0.854 (inactive)
same,normalized growth,"locus YIL125W, strain kgd1, stronger effect = lower value",0.958 (inactive)
same,normalized growth,"locus YIR030C, strain dcg1, stronger effect = lower value",1 (inactive)
same,normalized growth,"locus YJL092W, strain hpr5, stronger effect = lower value",0.942 (inactive)
same,normalized growth,"locus YJL095W, strain BCK1 (second series), stronger effect = lower value",0.919 (active)
same,normalized growth,"locus YJL095W, strain BCK1, stronger effect = lower value",0.494 (active) and 1.04 (inactive)
same,normalized growth,"locus YJL115W, strain asf1, stronger effect = lower value",0.99 (inactive)
same,normalized growth,"locus YJL129C, strain trk1, stronger effect = lower value",0.83 (active)
same,normalized growth,"locus YJL134W, strain LCB3, stronger effect = lower value",0.991 (inactive)
same,normalized growth,"locus YJL154C, strain vps35, stronger effect = lower value",0.982 (inactive)
same,normalized growth,"locus YJL164C, strain tpk1, stronger effect = lower value",0.878 (active)
same,normalized growth,"locus YJL166W, strain qcr8, stronger effect = lower value",0.809 (active)
same,normalized growth,"locus YJL168C, strain set2, stronger effect = lower value",1.01 (inactive)
same,normalized growth,"locus YJL187C, strain SWE1 (second series), stronger effect = lower value",0.85 (active)
same,normalized growth,"locus YJR043C, strain POL32, stronger effect = lower value",0.247 (active)
same,normalized growth,"locus YJR066W, strain TOR1, stronger effect = lower value",0.968 (inactive)
same,normalized growth,"locus YJR075W, strain HOC1, stronger effect = lower value",0.131 (active)
